The values below come from PubChem BioAssay (NCATS).

Records with an inconclusive call do not appear. Calls of active or inactive are those of the source. Calls come from the whole dose curve; as a rule, active = well fitted curve in the direction sought with a large enough effect; inconclusive = small, poorly fitted or top-dose-only effect, or another doubt; inactive = no such curve, though single readings can be large; an effect the other way counts as inactive or inconclusive.

Test [1] can be described thus: qHTS of pediatric cancer cell lines to identify multiple opportunities for drug repurposing: Primary screen for A673 cells (AID 1347092). Note: nearly all actives have a fitted effect of over 45% in size. Note: potency is the fitted concentration of half-maximal effect. The procedure, abridged: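 Titration-based qHTS on A673 cells: MIPE compounds spanned 11 points (0.78 nM to 46 µM final), NPC compounds 8 points (0.59 nM to 46 µM final). Viability after 48 h was measured by ATP luminescence.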
On the technique in general: qHTS replaces the single test concentration by a dilution series.

Test [2] in a line: qHTS of pediatric cancer cell lines to identify multiple opportunities for drug repurposing: Primary screen for BT-37 cells (AID 1347094). Note: potency is the fitted concentration of half-maximal effect. The procedure, abridged:
(§1)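 CRCs from 8- or 11-point titrations (lowest final 0.59 nM NPC, 0.78 nM MIPE). Cell viability: CellTiter-Glo after 48 h incubation, 15 min room-temperature development, luminescence imaging.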

The nature of test [3]: qHTS of pediatric cancer cell lines to identify multiple opportunities for drug repurposing: Primary screen for NB-EBc1 cells (AID 1347095). Note: potency is the fitted concentration of half-maximal effect. The procedure, abridged:
as §1

Test [4] is described as follows: qHTS of pediatric cancer cell lines to identify multiple opportunities for drug repurposing: Primary screen for U-2 OS cells (AID 1347096). Note: nearly all actives have a fitted effect of over 50% in size. Note: potency is the fitted concentration of half-maximal effect. The procedure, abridged: (§2)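 Cells (500-1,000/well) rested 5 h, then received compounds for 48 h; metabolically active cells were measured by CellTiter-Glo luminescence. Final concentrations spanned up to 46 µM (MIPE, 11-point) or 0.59 nM-46 µM (NPC, 8-point) in primary screens, 11-point in follow-ups.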

The nature of test [5]: qHTS of pediatric cancer cell lines to identify multiple opportunities for drug repurposing: Primary screen for Saos-2 cells (AID 1347097). Note: nearly all actives have a fitted effect of over 40% in size. Note: potency is the fitted concentration of half-maximal effect. The procedure, abridged: as §1
Test [6] can be described thus: qHTS of pediatric cancer cell lines to identify multiple opportunities for drug repurposing: Primary screen for SK-N-SH cells (AID 1347098). Note: nearly all actives have a fitted effect of over 65% in size. Note: potency is the fitted concentration of half-maximal effect. The procedure, abridged:
as §2

Test [7] is described as follows: qHTS of pediatric cancer cell lines to identify multiple opportunities for drug repurposing: Primary screen for LAN-5 cells (AID 1347100). Note: potency is the fitted concentration of half-maximal effect. The procedure, abridged: as §2
Test [8] in a line: qHTS of pediatric cancer cell lines to identify multiple opportunities for drug repurposing: Primary screen for BT-12 cells (AID 1347101). Note: nearly all actives have a fitted effect of over 25% in size. Note: potency is the fitted concentration of half-maximal effect. The procedure, abridged: as §2
Test [9] can be described thus: qHTS of pediatric cancer cell lines to identify multiple opportunities for drug repurposing: Primary screen for OHS-50 cells (AID 1347103). Note: nearly all actives have a fitted effect of over 40% in size. Note: potency is the fitted concentration of half-maximal effect. The procedure, abridged: as §2
The nature of test [10]: qHTS of pediatric cancer cell lines to identify multiple opportunities for drug repurposing: Primary screen for RD cells (AID 1347104). Note: nearly all actives have a fitted effect of over 55% in size. Note: potency is the fitted concentration of half-maximal effect. The procedure, abridged:
as §1

The nature of test [11]: qHTS of pediatric cancer cell lines to identify multiple opportunities for drug repurposing: Primary screen for MG 63 (6-TG R) cells (AID 1347105). Note: nearly all actives have a fitted effect of over 50% in size. Note: potency is the fitted concentration of half-maximal effect. The procedure, abridged:
as §1

Test [12] in a line: qHTS of pediatric cancer cell lines to identify multiple opportunities for drug repurposing: Primary screen for control Hh wild type fibroblast cells (AID 1347106). Note: nearly all actives have a fitted effect of over 55% in size. Note: potency is the fitted concentration of half-maximal effect. The procedure, abridged: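 Cells (500-1,000/well) in growth media were settled 5 h at 37 degrees C, then given compounds for 48 h. Viability was read as CellTiter-Glo luminescence. Primary runs used MIPE at 11 points (0.78 nM-46 µM) and NPC at 8 points (0.59 nM-46 µM); follow-ups used 11 points.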

A short description of test [13]: qHTS of pediatric cancer cell lines to identify multiple opportunities for drug repurposing: Primary screen for Rh30 cells (AID 1347107). Note: series mostly up to about 46 µM; nearly all actives have a fitted effect of over 75% in size. The procedure, abridged:
as §2

A short description of test [14]: qHTS of pediatric cancer cell lines to identify multiple opportunities for drug repurposing: Primary screen for SK-N-MC cells (AID 1347093). Note: potency is the fitted concentration of half-maximal effect. The procedure, abridged: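 Metabolically active cells were quantified by ATP-dependent luminescence (CellTiter-Glo, 15 min at room temperature) following 48 h treatment. Cells had been plated at 500-1,000 per well and settled for 5 h beforehand.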

The nature of test [15]: qHTS of pediatric cancer cell lines to identify multiple opportunities for drug repurposing: Primary screen for NB1643 cells (AID 1347099). Note: nearly all actives have a fitted effect of over 50% in size. Note: potency is the fitted concentration of half-maximal effect. The procedure, abridged:
as §1

Test [16] is described as follows: qHTS of pediatric cancer cell lines to identify multiple opportunities for drug repurposing: Primary screen for Rh18 cells (AID 1347102). Note: nearly all actives have a fitted effect of over 65% in size. Note: potency is the fitted concentration of half-maximal effect. The procedure, abridged: as §2
Test [17] in a line: qHTS of pediatric cancer cell lines to identify multiple opportunities for drug repurposing: Primary screen for Rh41 cells (AID 1347108). Note: nearly all actives have a fitted effect of over 70% in size. Note: potency is the fitted concentration of half-maximal effect. The procedure, abridged: as §1
A short description of test [18]: qHTS of pediatric cancer cell lines to identify multiple opportunities for drug repurposing: Confirmatory screen for NB1643 cells (AID 1347109). Note: nearly all actives have a fitted effect of over 45% in size. Note: potency is the fitted concentration of half-maximal effect. The procedure, abridged:
as §2

A short description of test [19]: qHTS of pediatric cancer cell lines to identify multiple opportunities for drug repurposing: Confirmatory screen for SK-N-MC cells (AID 1347111).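 Note: cells exposed to compound for 48 h before the readout; nearly all actives have a fitted effect of over 70% in size.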 Note: potency is the fitted concentration of half-maximal effect. The procedure, abridged: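 Seed 500-1,000 cells/well; rest 5 h at 37 degrees C. Pin-transfer compounds, 11-point titration. Incubate 48 h. Add CellTiter-Glo, 15 min RT, read luminescence.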
A short description of test [20]: qHTS of pediatric cancer cell lines to identify multiple opportunities for drug repurposing: Confirmatory screen for A673 cells (AID 1347110).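 Note: potency is the fitted concentration of half-maximal effect; cells exposed to compound for 48 h before the viability read; nearly all actives have a fitted effect of over 65% in size.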 The procedure, abridged: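 Forty-eight-hour viability assay. Follow-up compounds ran at 11-point dilutions; positive control bortezomib at 2.3 uM final, neutral control DMSO.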

Consider `C[C@H](CCC(=O)O)[C@H]1CCC2C3C[C@H](O)[C@@H]4C[C@H](O)CC[C@]4(C)C3CC[C@@]21C` (stereo partly drawn), for which the Potency result in test [1], in test [2], in [3], in test [4], in test [5] and in test [6] was “inactive” in each case. The Potency result in [7], in test [8], in test [9], in test [10], in [11] and in test [12] was “inactive” throughout. The Potency entry in [13] is “inactive”.

Turning to `CN1C(C(=O)Nc2ccccn2)=C(O)c2sc(Cl)cc2S1(=O)=O`, the Potency in test [1] is 2960 nM (active); in test [14] it was 4690 nM (active); in test [3] it was 16600 nM (active); in test [6] it was 9610 nM (active); in [15] it was 18700 nM (active). Besides, the Potency entry in test [8] and in test [13] was “inactive” throughout.

In the case of `FC(F)c1nc2ccccc2n1-c1nc(N2CCOCC2)nc(N2CCOCC2)n1`, the Potency in test [1] was 1180 nM (active); in [14] it was 59 nM (active); in test [3], 662 nM (active); in test [5], 526 nM (active); in test [15], 1480 nM (active); in [7], 1180 nM (active). The Potency in [8] is 1220 nM (active); in test [16], 935 nM (active); in [9], 76.9 nM (active); in test [10], 418 nM (active); in [11], 187 nM (active); in [17], 1480 nM (active). Moreover, the Potency was 1470 nM (active) in test [18] and 737 nM (active) in [19].

Regarding `NS(=O)(=O)OC[C@@H]1C[C@@H](n2ccc3c(N[C@H]4CCc5ccccc54)ncnc32)C[C@H]1O`, the Potency is 148 nM (active) in test [1]; 93.5 nM (active) in [14]; 132 nM (active) in test [3]; 6620 nM (active) in test [15]; 833 nM (active) in [7]; 833 nM (active) in test [10]. The Potency was 6620 nM (active) in test [12] and 14700 nM (active) in [20]. Further, the Potency result in test [6], in test [9], in test [18] and in [19] was “inactive” in each case.

As to `O=C1c2cccc(O)c2C(=O)c2c(O)cc(CO)cc21`, the Potency result in test [1], in [2], in test [3], in test [4], in [5] and in test [6] was “inactive” in each case. The Potency entry in test [7], in [8], in [16], in [9], in test [11] and in [12] was “inactive” throughout. In test [13], the Potency result was “inactive”. Moreover, in test [15], the Potency was 26400 nM (active).

Take `C[C@H](CCC(=O)O)[C@H]1CC[C@H]2[C@@H]3[C@H](O)C[C@@H]4C[C@H](O)CC[C@]4(C)[C@@H]3CC[C@]12C`: the Potency entry in [1], in test [2], in test [3], in [4], in test [5] and in [6] was “inactive” throughout. Also, the Potency entry in test [7], in test [8], in test [10], in test [11], in test [12] and in test [13] was “inactive” each time.

As to `Cc1cc(O)c2c(c1)C(=O)c1cccc(O)c1C2=O`, the Potency entry in [1], in test [2], in [3], in test [4], in [6] and in test [15] was “inactive” each time. For the same compound, the Potency entry in [7], in test [8], in [16], in test [9], in test [10] and in [11] was “inactive” in each case. Further, the Potency entry in test [12], in test [13] and in test [17] was “inactive” throughout.

Turning to `O=C(O)C[C@H](O)C[C@H](O)C=Cc1c(C2CC2)nc2ccccc2c1-c1ccc(F)cc1`, the Potency in test [1] was 3720 nM (active); in test [2] it was 15300 nM (active); in [3], 20900 nM (active); in [4], 9350 nM (active); in [5] it was 833 nM (active); in test [6], 4820 nM (active). Moreover, the Potency is 9350 nM (active) in test [15]; 4690 nM (active) in test [16]; 18700 nM (active) in test [10]; 1480 nM (active) in [11]; 4690 nM (active) in [17]; 2330 nM (active) in [20]. Further, the Potency in test [19] is 4650 nM (active).

Take `C#C[C@]1(O)CC[C@@H]2[C@@H]3CCC4=CC(=O)CC[C@@H]4[C@H]3CC[C@@]21CC`: the Potency entry in test [1], in test [2], in test [3], in test [4], in test [5] and in test [15] was “inactive” in each case. For the same compound, the Potency entry in [7], in test [8], in [16], in test [10], in test [11] and in test [12] was “inactive” throughout.

With `COc1cc([C@@H]2c3cc4c(cc3[C@H](O)[C@H]3COC(=O)[C@@H]23)OCO4)cc(OC)c1OC`, the Potency in [1] is 93.5 nM (active); in test [14], 74.3 nM (active); in test [3] it was 20.9 nM (active); in test [5], 118 nM (active); in test [7], 83.3 nM (active); in [8], 273 nM (active). The results for the Potency in test [20] and in [19] were 928 nM (active) and 585 nM (active), respectively. For the same compound, the Potency entry in test [6] and in test [13] was “inactive” each time.

With `COc1ccnc2[nH]cc(C(=O)C(=O)N3CCN(C(=O)c4ccccc4)C[C@@H]3C)c12`, the Potency result in [1], in test [2], in [3], in test [4], in test [5] and in [7] was “inactive” each time. For the same compound, the Potency result in [16], in test [9], in test [11], in [12], in test [13] and in test [17] was “inactive” throughout.

On to `CC(C)N(CC[C@H](c1ccccc1)c1cc(CO)ccc1O)C(C)C`, for which the Potency result in test [1], in test [2], in [3], in [4], in test [5] and in test [15] was “inactive” in each case. In addition, the Potency entry in test [7], in test [8], in test [16], in test [10], in [11] and in test [12] was “inactive” in each case. In addition, the Potency result in test [13] and in test [17] was “inactive” in each case.

For `CS(=O)(=O)N1CCc2c(-c3cnc(N)nc3)nc(N3CCOCC3)nc21`, the Potency in test [1] was 935 nM (active); in [14] it was 37.2 nM (active); in [3], 235 nM (active); in test [5] it was 935 nM (active); in test [15], 469 nM (active); in [7], 332 nM (active). Further, the Potency in [16] is 372 nM (active); in test [9] it was 54.4 nM (active); in [10], 418 nM (active); in test [11] it was 118 nM (active); in test [17] it was 833 nM (active); in [18] it was 1650 nM (active). Also, the Potency is 4140 nM (active) in test [20] and 2610 nM (active) in test [19]. The Potency entry in test [12] is “inactive”.
